Source: PubChem BioAssay (NCI)
This is part of a sample that, as a whole, favours compounds with a hit. Of some 79,000 tested, about 15% had one in any assay. Rule as the data show it: active = growth inhibition above about 70%; inactive = the rest. Where a SMILES comes first, the peptide text is derived from it. [ ]: non-standard residue; d: D form. The star is where a group is joined. ξ: configuration not given here. Tos = Cc1ccc(S(=O)(=O)*)cc1; ξY = NC(Cc1ccc(O)cc1)C(=O)O

What was measured:
[1] = NCI Yeast Anticancer Drug Screen. Data for the rad50 strain (AID 155);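 also: 0% = growth of vehicle-only cultures of the same strain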; details: S. cerevisiae rad50 strain growth inhibition; at 50.0 µM; active compounds read high
Procedure, shortened: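 Cells are treated with compound, grown, and their growth is then scored against vehicle-only cultures of the same repair-deficient yeast strain.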

[2] = NCI Yeast Anticancer Drug Screen. Data for the mec2-1 strain (AID 157); details: S. cerevisiae mec2-1 strain, at 50.0 µM, active compounds read high
Procedure, shortened: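 mec2-1 yeast strain, carrying an alteration in DNA damage repair or cell cycle control, was exposed to compounds; growth inhibition was measured relative to vehicle-treated controls.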

[3] = NCI Yeast Anticancer Drug Screen. Data for the sgs1 mgt1 strain (AID 161);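 also: 0% = growth of cultures given vehicle only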; details: S. cerevisiae sgs1 mgt1 strain, at 50.0 µM, active compounds read high
Procedure, shortened: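 Yeast cells carrying a defined DNA-repair defect were exposed to test compounds. Growth inhibition was measured relative to vehicle-treated controls.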

[4] = NCI Yeast Anticancer Drug Screen. Data for the cln2 rad14 strain (AID 165);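 also: 0% = growth equal to vehicle treated cultures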; details: S. cerevisiae cln2 rad14 strain, at 50.0 µM, active compounds read high
Procedure, shortened: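 Yeast carrying cln2 and rad14 alterations (cell cycle control and DNA damage repair) were exposed to compounds. Growth inhibition was measured against vehicle-treated controls.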

[5] = NCI Yeast Anticancer Drug Screen. Data for the bub3 strain (AID 167); details: S. cerevisiae bub3 mutant strain, at 50.0 µM, active compounds read high
Procedure, shortened: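 Part of a panel of yeast mutants defective in DNA damage repair or cell cycle regulation. Each strain is grown with compound, and inhibition is calculated relative to solvent-treated cultures.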

[6] = NCI Yeast Anticancer Drug Screen. Data for the mlh1 rad18 strain (AID 175); details: S. cerevisiae mlh1 rad18 strain growth inhibition; at 50.0 µM; active compounds read high
Procedure, shortened: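 Growth inhibition of the yeast strain was measured after compound exposure and expressed relative to vehicle-treated controls. The strain carries defined defects in DNA damage repair.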

Measured: growth inhibition

FC(F)(F)c1ccc(C2ON=C(c3ccccc3)N2C23CC4CC(CC(C4)C2)C3)cc1 (stereo unspecified)
inactive: [1] 17.1% | [2] 4.1% | [3] 25.1% | [4] -0.4% | [5] -7.5% | [6] 1.25%

O=C(Nc1ccccc1)Nc1ccc2ccccc2c1
inactive: [1] -7.75% | [2] -0.2% | [3] 2.1% | [4] -22.2% | [5] 12.9% | [6] -10.9%

CCCCCC/C(C=O)=C\c1ccccc1
inactive: [1] 31.8% | [2] 17.6% | [3] 26.6% | [4] 16.4% | [5] -4.6% | [6] 20.4%

COc1cccc(Nc2sc(C(=O)c3cc4cc(Cl)ccc4o3)c(N)c2C#N)c1
inactive: [1] -11.1% | [2] -8.65% | [3] -20.6% | [4] -2.75% | [5] -3.55% | [6] -7.55%

Cc1ccc(N=C=Nc2ccc(C)cc2)cc1
inactive: [1] 2.65% | [2] 2.65% | [3] -3.05% | [4] -9.75% | [5] 2.85% | [6] -1.5%

CCO/N=C(\N)c1ccccc1
inactive: [1] -8.4% | [2] 1.75% | [3] -2.5% | [4] -18.9% | [5] 0.95% | [6] 3.25%

O=C1CCCC2=C(N1)C(=O)C=CC2=O
inactive: [1] -2.55% | [2] 20.9% | [3] 17.1% | [4] 39.5% | [5] -0.2% | [6] -20.9%

O=C(OC1COC(OC(=O)c2ccc([N+](=O)[O-])cc2)C(OC(=O)c2ccc([N+](=O)[O-])cc2)C1OC(=O)c1ccc([N+](=O)[O-])cc1)c1ccc([N+](=O)[O-])cc1 (stereo unspecified)
inactive: [1] -6.15% | [2] 1.65% | [3] -9.9% | [4] -16.9% | [5] -1.3% | [6] 4.3%

CCOC(=O)CNC(=O)CNC(=O)CNS(=O)(=O)c1ccc(C)cc1
inactive: [1] -22.1% | [2] 15.2% | [3] 3.1% | [4] -28.5% | [5] 10.9% | [6] -45.8%

O=C1C(Br)=C(Oc2ccccc2)C(=O)C(Br)=C1Oc1ccccc1
inactive: [1] 7.85% | [2] 11.4% | [3] 13.6% | [4] 1.05% | [5] 10.8% | [6] -8.45%

CCCCC(O)c1ccc[n+]([O-])c1 (stereo unspecified)
inactive: [1] 4.3% | [2] -21% | [3] 0.6% | [4] 2.95% | [5] -3.4% | [6] 3.95%

O=C(NNC(=S)Nc1cccc(Cl)c1)c1ccncc1
inactive: [1] 21.8% | [2] 6.5% | [3] 26.6% | [4] 9.45% | [5] 19.9% | [6] -9.55%

NC(CC(=O)O)CC(=O)O
inactive: [1] 12.9% | [2] 2.6% | [3] 1.8% | [4] 14.7% | [5] 5.65% | [6] 17.8%

CCC(=O)Cc1cnccn1
inactive: [1] -47.1% | [2] -32.5% | [3] -12.3% | [4] -10.1% | [5] -9.15% | [6] -12.4%

CC(=O)/C(=C\c1ccc([N+](=O)[O-])cc1)C(=O)CCN(C)C
inactive: [1] 5.25% | [2] 28.1% | [3] 34.9% | [4] -5.3% | [5] 13.4% | [6] -41.2%

Nc1c(Cl)cc2c(c1Br)Cc1cc(F)ccc1-2
inactive: [1] -0.15% | [2] 2.15% | [3] -3.55% | [4] -0.05% | [5] 14.8% | [6] -9.65%

N#Cc1c(-c2ccccc2)c[nH]c1/N=C/N
inactive: [1] -17.6% | [2] -16.8% | [3] -9.75% | [4] -10.4% | [5] -10.2% | [6] -6.5%

CCN(CC)CCn1c2ccccc2c(=O)c2c(O)ccc(O)c21
inactive: [1] 14.8% | [2] -1.3% | [3] 3.35% | [4] 4.45% | [5] 6.95% | [6] -0.55%

O=C(O)c1c(Br)c(Br)c(Br)c(Br)c1C(=O)Nc1cc([N+](=O)[O-])ccc1O
inactive: [1] 14.2% | [2] -8.45% | [3] 8.9% | [4] 7.9% | [5] 4.05% | [6] 3.85%

COC(=O)C(Cc1ccc(O)cc1)NC(=O)CNS(=O)(=O)c1ccc(C)cc1 (stereo not drawn) (Tos-Gly-[ξY]-OMe)
inactive: [1] 35.8% | [2] -4.1% | [3] 19.9% | [4] 10.9% | [5] -1.2% | [6] 8.4%

CC1CC(C)OC(C)(Cc2ccccc2)O1 (stereo unspecified)
inactive: [1] 23.8% | [2] 20.4% | [3] 25.6% | [4] -19.9% | [5] -2.15% | [6] -13.9%

Cc1ccccc1C(=O)OCCBr
inactive: [1] 10.3% | [2] -6.2% | [3] 4.15% | [4] -27.1% | [5] 8.2% | [6] 2.9%

COc1ccc2c(Cc3ccccc3O)cncc2c1O
inactive: [1] 0.9% | [2] 2.25% | [3] -4.75% | [4] -3.5% | [5] -5.9% | [6] 14.8%

O=[N+]([O-])c1ccc(-c2cc[cH-]c2)cc1.[Fe+2].c1cc[cH-]c1
inactive: [1] -4.4% | [2] 14.2% | [3] 13.8% | [4] 3.4% | [5] 17.8% | [6] -0.75%

Cn1c(=O)c2[nH]c(CSc3ccccc3)nc2n(C)c1=O
inactive: [1] 9% | [2] -5.15% | [3] 6.2% | [4] -2.1% | [5] 21.8% | [6] -14.8%

Cc1cc(=O)[nH]c(=S)n1-c1nc2ccccc2o1
inactive: [1] -11.2% | [2] 7.65% | [3] -0.8% | [4] -9.55% | [5] -27.6% | [6] 12.8%

Cc1ccc(S(=O)(=O)/N=C/C=P(c2ccccc2)(c2ccccc2)c2ccccc2)cc1
inactive: [1] 11.4% | [2] 7.45% | [3] -22.1% | [4] -19% | [5] -2.1% | [6] -3.65%

COc1ccc(C(=Nc2ccc(C)cc2)c2ccccc2)cc1
inactive: [1] -2.1% | [2] 7.2% | [3] -6.05% | [4] -43.6% | [5] -9.1% | [6] -15.6%

CN(C)CCCNC(=S)S
inactive: [1] -17% | [2] -28.6% | [3] 5.25% | [4] 11.2% | [5] -22.1% | [6] -4.35%

CCC/C=N/NC(=O)c1ccc(OC)cc1
inactive: [1] -2.45% | [2] -15.8% | [3] -6.85% | [4] -46.9% | [5] 5.85% | [6] -4.7%

O=C(Nc1nc2ncn(CCI)c2c(=O)[nH]1)c1ccccc1
inactive: [1] -8.3% | [2] 6.55% | [3] 6.1% | [4] -1.4% | [5] 6.7% | [6] -14.3%

CCOC(=O)/C=C(/O)CC(=O)OCC.[Cu+2]
inactive: [1] -11.8% | [2] -1.8% | [3] -5.7% | [4] -21% | [5] -17.1% | [6] -0.45%

CCOC(=O)Nc1cc(C(F)(F)F)ccc1F
inactive: [1] -14.8% | [2] -16.2% | [3] -14% | [4] -43.9% | [5] 3.95% | [6] -7.1%

CCOC(=O)c1ccc(NC(=S)NC(=O)c2cccs2)o1
inactive: [1] 43.4% | [2] 49.8% | [3] 39.4% | [4] 36.1% | [5] 31.2% | [6] 63.4%

CCOc1c(Cc2ccccc2)c(=O)n2c3ccccc3n3c(=O)n(C)c(=O)c1c23
inactive: [1] -5.8% | [2] -22.4% | [3] -54.2% | [4] 11.8% | [5] -12.8% | [6] -25%

Cc1ccc(-n2cnc3c(=O)[nH]cnc32)cc1N
inactive: [1] -12.6% | [2] 5.45% | [3] 3.3% | [4] -9.9% | [5] -6.25% | [6] 11.2%

Cc1nn(C(=O)c2ccc(Cl)cc2)c2c1C(c1ccccc1[N+](=O)[O-])SC(N)=N2 (stereo unspecified)
inactive: [1] -9.6% | [2] -1.5% | [3] 7.05% | [4] 33% | [5] 27.6% | [6] -9.05%

NCCCn1c2ccccc2c2cnccc21
inactive: [1] 7.2% | [2] 4.15% | [3] 2.15% | [4] -6.65% | [5] 1.05% | [6] -20.2%

COc1ccc(COc2ccc([N+](=O)[O-])cc2)cc1
inactive: [1] -12.2% | [2] 5% | [3] -4.45% | [4] -9% | [5] -13.9% | [6] -2.25%

Clc1ccccc1C(N1CCCCC1)N1CCCCC1
inactive: [1] 27.9% | [2] 13.2% | [3] 19.4% | [4] 13.5% | [5] 28% | [6] 28.1%

O=[N+]([O-])c1ccc2oc(=Nc3ccccc3)c(Nc3ccccc3)nc2c1
inactive: [1] -21.4% | [2] 11.4% | [3] -18.6% | [4] 15.9% | [5] 6.75% | [6] 6.25%
